In PubChem BioAssay (NCI) one finds growth data, which are given here for 15 compounds.

The structures appear in SMILES notation. About 83,000 compounds went through this panel and 20% of them were active in at least one assay; those are over-represented in the sample as a whole.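 In brief: 96-well plates, 48 h treatment, single concentration, percent growth endpoint.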 A number with no mark means an inactive call. Activity calls are given as the source filed them. Rule for the calls: active = growth percent below 10; inactive = the rest.

Test systems include RPMI-8226 leukemia; OVCAR-8 ovarian; OVCAR-5 ovarian; SK-OV-3 ovarian; IGROV1 ovarian; OVCAR-3 ovarian; HS 578T breast; NCI/ADR-RES ovarian; T-47D breast.
Common to all, as to experiment: NCI-60 one-dose screen, 48 h (100 = growth as untreated, 0 = no growth, -100 = all killed)
What all share (settings): 10 µM unless noted

`O=C1c2ccc3c4c(ccc(c24)C(=O)N1CCCCO)C(=O)N(CCCCO)C3=O`: the growth in the experiment on RPMI-8226 leukemia is 16.8%; in the experiment with OVCAR-8 ovarian it was 75.4%; in the experiment on OVCAR-5 ovarian, 106%; in the experiment on SK-OV-3 ovarian it was 85.1%; in the experiment on IGROV1 ovarian, 86.2%; with OVCAR-3 ovarian, 32.9%. The growth with HS 578T breast was 78.2%; in the experiment with NCI/ADR-RES ovarian it was 82.2%; in the experiment on T-47D breast it was 87.3%.
Take `O=c1c2cc(F)ccc2sc2c(NCCCNCCO)nc3ccc(Cl)cc3c12`: the growth was 36% in the experiment on RPMI-8226 leukemia; 63.7% in the experiment on OVCAR-8 ovarian; 79.5% in the experiment with OVCAR-5 ovarian; 87.7% in the experiment with SK-OV-3 ovarian; 32% in the experiment with IGROV1 ovarian; 68% in the experiment with OVCAR-3 ovarian. Also, the growth is 56.8% in the experiment with HS 578T breast, 85.8% in the experiment with NCI/ADR-RES ovarian and 57.5% in the experiment with T-47D breast.
`O=C1c2cc(I)ccc2Oc2cc([N+](=O)[O-])ccc2N1c1ccc(Cl)cc1F`: the growth is 87.4% in the experiment with RPMI-8226 leukemia; 91% with OVCAR-8 ovarian; 90.5% in the experiment with OVCAR-5 ovarian; 96.1% in the experiment with SK-OV-3 ovarian; 72.3% in the experiment with IGROV1 ovarian; 100% with OVCAR-3 ovarian. In addition, the growth with HS 578T breast is 88.6%; in the experiment with NCI/ADR-RES ovarian, 89.7%; with T-47D breast it was 82.5%.
Take `COc1cc(C#N)cc2[nH]c(=O)oc12`: the growth in the experiment with RPMI-8226 leukemia was 107%; in the experiment with OVCAR-8 ovarian it was 112%; with OVCAR-5 ovarian, 98.8%; in the experiment on SK-OV-3 ovarian it was 113%; with IGROV1 ovarian, 105%; with OVCAR-3 ovarian, 106%. Also, the growth in the experiment on HS 578T breast was 99.1%; with NCI/ADR-RES ovarian, 99.6%; with T-47D breast it was 101%.
On to `CCOC(=O)c1cc2c(n1Cc1ccccc1OC)-c1oncc1CCC2`, for which the growth in the experiment on RPMI-8226 leukemia was 14.9%; in the experiment on OVCAR-8 ovarian it was 35.4%; in the experiment with OVCAR-5 ovarian it was 69.5%; with SK-OV-3 ovarian, 24.2%; in the experiment on OVCAR-3 ovarian it was 8.96% (active); with HS 578T breast, 10.9%. The growth with NCI/ADR-RES ovarian was 15%; with T-47D breast, 38.6%.
On to `FC(F)(F)c1cccc(Nc2nc(-c3ccccc3)nc3ncccc23)c1`, for which the growth was -39.8% (active) with RPMI-8226 leukemia; 89.4% with OVCAR-8 ovarian; 107% in the experiment on OVCAR-5 ovarian; 90.2% with SK-OV-3 ovarian; 98.8% in the experiment on IGROV1 ovarian; 32.2% in the experiment on OVCAR-3 ovarian. Moreover, the figures for the growth in the experiment with HS 578T breast, in the experiment with NCI/ADR-RES ovarian and in the experiment with T-47D breast were -49.5% (active), 86.3% and 82.9%, respectively.
Take `O=C(NC1CCN(Cc2ccccc2)CC1)c1cc(C(=O)NC2CCN(Cc3ccccc3)CC2)cc(C(=O)NC2CCN(Cc3ccccc3)CC2)c1`: the growth in the experiment on RPMI-8226 leukemia is 56.4%; in the experiment on OVCAR-8 ovarian, 91.9%; in the experiment on OVCAR-5 ovarian, 112%; in the experiment on SK-OV-3 ovarian, 79.8%; in the experiment with IGROV1 ovarian it was -33.7% (active); in the experiment on OVCAR-3 ovarian it was 87%. The growth was 79.6% in the experiment on HS 578T breast, 82.1% with NCI/ADR-RES ovarian and 72.5% in the experiment on T-47D breast.
Turning to `COc1cc(/C=C/C(=O)N2c3ccccc3CC2C)c(OC)c2c1OCO2` (configuration not stated), the growth is 88.6% in the experiment on RPMI-8226 leukemia; 96.9% in the experiment on OVCAR-8 ovarian; 87.1% in the experiment with OVCAR-5 ovarian; 122% with SK-OV-3 ovarian; 105% with IGROV1 ovarian; 103% in the experiment on OVCAR-3 ovarian. In addition, the growth in the experiment on HS 578T breast was 96.2%; with NCI/ADR-RES ovarian, 81.5%; with T-47D breast, 77.2%.
Consider `O=C(CCN1C(=O)c2ccccc2C1=O)Nc1ccc(Cl)cc1`, for which the growth was 8.45% (active) in the experiment with RPMI-8226 leukemia; 48.8% with OVCAR-8 ovarian; 104% in the experiment on OVCAR-5 ovarian; 97.9% in the experiment on SK-OV-3 ovarian; 77.8% with IGROV1 ovarian; 78.3% in the experiment on OVCAR-3 ovarian. Also, the growth is 39.1% in the experiment with HS 578T breast, 74.1% in the experiment on NCI/ADR-RES ovarian and 60.1% in the experiment with T-47D breast.
With `COc1cccc(-c2nn(C)c3sc(C(=O)NCCN4CCN(c5ccccc5F)CC4)cc23)c1`, the growth in the experiment on RPMI-8226 leukemia was -18.3% (active); in the experiment with OVCAR-8 ovarian, 88%; with OVCAR-5 ovarian, 88.4%; with SK-OV-3 ovarian, 88.7%; in the experiment on IGROV1 ovarian, 65.2%; in the experiment with HS 578T breast, 63%. Moreover, the growth in the experiment with NCI/ADR-RES ovarian was 84.9%; with T-47D breast, 57.4%.
In the case of `COc1ccccc1N1C(=N)S/C(=C\c2ccc(OCc3ccccc3F)cc2)C1=O`, the growth with RPMI-8226 leukemia is 70.1%; with OVCAR-8 ovarian, 55.3%; in the experiment with OVCAR-5 ovarian, 101%; with SK-OV-3 ovarian, 102%; in the experiment on IGROV1 ovarian, 73.5%; with OVCAR-3 ovarian, 86.7%. Besides, the growth was 86.7% in the experiment on HS 578T breast, 71.3% in the experiment on NCI/ADR-RES ovarian and 66.8% in the experiment on T-47D breast.
As to `O=c1oc2ccc(Cl)cc2c(=O)n1-c1cc(C(F)(F)F)cc(C(F)(F)F)c1`, the growth with RPMI-8226 leukemia was -26% (active); in the experiment with OVCAR-8 ovarian, 7.66% (active); in the experiment on OVCAR-5 ovarian, 25.2%; in the experiment with SK-OV-3 ovarian, -10.6% (active); in the experiment on IGROV1 ovarian, 16%; with OVCAR-3 ovarian, 7.95% (active). Moreover, the growth in the experiment on HS 578T breast is -15.1% (active); in the experiment on NCI/ADR-RES ovarian, 5.39% (active); in the experiment with T-47D breast, -9.71% (active).
As for `c1ccc(-c2ccc(-c3nc4ccccc4[nH]3)cc2)cc1`, the growth with RPMI-8226 leukemia was 51.2%; in the experiment on OVCAR-8 ovarian, 89.4%; in the experiment on OVCAR-5 ovarian, 106%; in the experiment on SK-OV-3 ovarian, 89.3%; with IGROV1 ovarian it was 75.1%; in the experiment with OVCAR-3 ovarian, 86.2%. Besides, the results for the growth in the experiment on HS 578T breast, in the experiment on NCI/ADR-RES ovarian and in the experiment with T-47D breast were 94.5%, 86.7% and 86.6%, respectively.
For the compound `CCOc1ccc(-c2nonc2NC(=O)c2cccc(C)c2)cc1OCC`, the growth in the experiment with RPMI-8226 leukemia was 9.09% (active); in the experiment with OVCAR-8 ovarian it was 79.5%; in the experiment with OVCAR-5 ovarian, 89.4%; with SK-OV-3 ovarian, 96.2%; in the experiment on IGROV1 ovarian, 68.3%; in the experiment with HS 578T breast it was 85.4%. Besides, the growth is 67.5% in the experiment with NCI/ADR-RES ovarian and 84.3% in the experiment on T-47D breast.
For `O=C(CSc1ccc2nnc(-c3cccc(F)c3)n2n1)Nc1ccc2c(c1)OCO2`, the growth in the experiment on RPMI-8226 leukemia was 52.3%; in the experiment with OVCAR-8 ovarian, 53.4%; with OVCAR-5 ovarian, 113%; in the experiment on SK-OV-3 ovarian, 100%; in the experiment on IGROV1 ovarian, 54.8%; in the experiment with OVCAR-3 ovarian, 48.3%. Further, the growth was 76.4% in the experiment on HS 578T breast, 48.4% in the experiment on NCI/ADR-RES ovarian and 56.2% in the experiment with T-47D breast.
